Source: PubChem (National Center for Advancing Translational Sciences (NCATS))
A selection: hits, their analogues and other compounds. The true share with any hit is near 6.1%.
TGFb inhibitor = qHTS for Inhibitors of TGF-b. HepG2 CAGA-GFP TGF-b/SMAD3 reporter, GFP fluorescence, 18 h; TGF-beta stimulated, 500 pg/mL final. Potency, µM (titrated, usually from 46.1 µM), hits mostly inhibitors. 1.2% of 410,000 active. AID 588855, 2011; further: nearly all actives have a fitted effect of over 65% in size
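GFP signal (ex488/em500-530) from TGF-beta-stimulated HEPG2 CAGA-GFP cells, 500 pg/mL final, 18 h at 37 degrees C in DMEM plus 1% FBS, normalized to unstimulated and DMSO-stimulated controls.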
RORg inh = qHTS for inhibitors of ROR gamma transcriptional activity | Nuclear receptor ROR-gamma (Mus musculus), P51450 | Drosophila S2 Gal4-RORgamma UAS-luciferase reporter, 20 h | Potency, µM (doses to about 53.6 µM), hits mostly inhibitors | 5.4% of 310,000 active; further: nearly all actives have a fitted effect of over 60% in size
Target sequence (P51450 whole entry, looked up, the tested form may be a part): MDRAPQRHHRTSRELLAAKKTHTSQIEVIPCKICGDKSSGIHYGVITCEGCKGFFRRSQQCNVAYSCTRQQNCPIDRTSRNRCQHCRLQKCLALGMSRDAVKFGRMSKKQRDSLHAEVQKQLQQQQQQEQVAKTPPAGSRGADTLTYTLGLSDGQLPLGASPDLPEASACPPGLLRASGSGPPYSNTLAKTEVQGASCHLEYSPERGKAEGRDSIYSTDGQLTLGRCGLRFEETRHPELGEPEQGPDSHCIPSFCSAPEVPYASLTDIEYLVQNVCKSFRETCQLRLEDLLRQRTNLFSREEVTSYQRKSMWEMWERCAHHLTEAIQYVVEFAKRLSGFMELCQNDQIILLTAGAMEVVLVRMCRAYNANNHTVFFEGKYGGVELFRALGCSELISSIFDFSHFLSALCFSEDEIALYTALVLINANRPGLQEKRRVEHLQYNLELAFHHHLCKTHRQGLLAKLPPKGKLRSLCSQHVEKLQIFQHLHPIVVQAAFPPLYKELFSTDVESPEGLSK
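Drosophila S2 cells stably expressing Gal4-DBD/mouse RORγ fusion under metallothionein promoter plus UAS-luciferase; compound 1 h, then 700 uM CuSO4 induction for 20 h at ambient temperature; inhibition read as reduced luminescence.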
S2 tox = Viability Counterscreen for Primary qHTS for Inhibitors of ATXN expression; S2 cells (HEK-293 line with an ATXN2-luciferase reporter) viability, CellTiter-Fluor protease fluorescence, 24 h; Potency, µM (series often up to 56.7 µM), most hits filed as cytotoxic; 0.49% of 400,000 active; further: nearly all actives have a fitted effect of over 40% in size
ATXN2 expr inh = Primary qHTS for Inhibitors of ATXN expression; HEK-293 ATXN2-luciferase reporter, luminescence, 24 h; AID 1745845, 2022; 0.72% of 360,000 active; Potency, µM (top dose mostly 57 µM), usual class: inhibitors; further: nearly all actives have a fitted effect of over 55% in size
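ATXN2-luciferase reporter cells (luciferase flanked by upstream and downstream ATXN2 gene portions) were treated 24 h at 37 °C with compounds at up to 57 uM. SteadyGlo luminescence gave expression; GF-AFC fluorescence gave viability.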
VP16 counter = VP16 counterscreen qHTS for inhibitors of ROR gamma transcriptional activity; AID 2546, 2010; 3.5% of 310,000 active; Potency, µM (highest dose often 53.6 µM), most hits filed as inhibitors; Drosophila S2 Gal4-VP16 UAS-luciferase, luminescence, 20 h;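 further: Gal4-VP16 expression switched on by copper sulfate through the metallothionein promoter; nearly all actives have a fitted effect of over 50% in size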
HepG2 tox = qHTS for Inhibitors of TGF-b: Cytotox Counterscreen. HepG2 CAGA-GFP viability, ATP luminescence, 18 h. Potency, µM (series often up to 46.1 µM), most hits filed as cytotoxic. 0.76% of 410,000 active
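HepG2 CAGA-GFP cells (1000/well, DMEM with 1% FBS) received compound, then TGF-beta at 500 pg/mL final, and were incubated 18 hours at 37 degrees C. Viability was read by CellTiter-Glo luminescence. Media-only wells were set as complete cell-killing and DMSO as no toxicity.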
Hits are given with their value; i = inactive; ? = inconclusive; nt = not tested or not shown; [ ] = dose if it differs, or a comment. The call rests on the fitted dose curve; in most records, active means well fitted curve in the direction sought with a large enough effect; inconclusive means small, poorly fitted or top-dose-only effect, or another doubt; inactive means no such curve, though single readings can be large; an effect the other way counts as inactive or inconclusive.

SMILES | TGFb inhibitor | RORg inh | S2 tox | ATXN2 expr inh | VP16 counter | HepG2 tox
OCC1CCCN(C(=S)Nc2ccc(Nc3ccccc3)cc2)C1 (stereo not given) | i | 7.1µM | i | i | 7.9µM | i
Cc1cccc(N2CCN(C(=O)C3CCN(c4ncnc5c4nc4n5CCCCC4)CC3)CC2)c1C | ? | ? | ? | nt | 8.91µM | i
O=C(O)C1CCc2sc3[nH]c(=S)n(-c4ccccc4)c(=O)c3c21 (stereo not given) | i | i | i | i | i | i
CCCC(=O)OCc1cnc(C)c2oc(=O)c(C(=O)Nc3cccc(C(F)(F)F)c3)cc12 | i | nt | i | i | nt | i
COc1ccc(OC)c(C(=O)N2CCOc3ccc(C(C)(O)CN(C)C)cc3C2)c1 (stereo not given) | nt | nt | i | nt | nt | nt
Cc1c(C(=O)N2CCC(C(=O)Nc3ccc(F)c(Cl)c3)CC2)sc2nc[nH]c(=O)c12 | i | nt | nt | nt | nt | i
O=C(/C=C/c1cccnc1)c1ccc(O)cc1 | ? | 13µM | i | i | i | i
O=C(N/N=C/c1ccc([N+](=O)[O-])s1)c1ccccc1Br | 11µM | 1.8µM | ? | ? | 6.3µM | 10µM
S=c1[nH]nc(-c2cc(-c3ccccc3)n[nH]2)n1/N=C/C(Br)=C/c1ccccc1 | 11.2µM | ? | 29.9µM | ? | ? | i
CN(/N=C/c1ccc2c(c1)OCO2)c1ccccc1 | i | i | i | i | 18µM | i
CC(SCc1ccccc1)C(=O)Nc1ccc(F)cc1 (stereo not given) | i | i | i | i | i | i
O=C1c2cccc3cccc(c23)C(=O)N1CC1CCN(CC(O)COc2ccc3ccccc3c2)CC1 (stereo not given) | ? | i | i | ? | i | 15.8µM
Cc1ccc(CN2C[C@@H](Sc3nc(C)cc(C)n3)C[C@H]2C(=O)N2CCN(c3ccccc3F)CC2)cc1 | nt | nt | i | nt | nt | nt
CC(=O)c1c(C)[nH]c(C(=O)OCCOc2ccccc2)c1C | ? | 11µM | i | i | 8.9µM | i
CCN(CC)C(=O)Cn1c(=O)n(CCCCCC(=O)NCc2ccc3c(c2)OCO3)c(=O)c2sccc21 | i | nt | nt | nt | nt | i
Cc1cc(C)cc(NC(=O)c2sc3nc(-c4ccccc4)cn3c2C)c1 | i | nt | nt | nt | nt | i
CC1(C)CN=C(N(C(=O)Nc2ccccc2)c2ccccc2F)S1 | i | i | i | i | i | i
Cc1sc(NC(=O)/C=C/c2ccco2)c(C(=O)OC(C)C)c1C | i | ? | nt | i | 16µM | i
CCc1ccc(/C=C/C(=O)c2cc(Br)ccc(=O)c2O)cc1 | ? | ? | ? | 31.6µM | ? | i
O=c1c2cc(Br)ccc2nc(-c2ccccc2)n1O | i | ? | i | nt | ? | i
S=c1[nH]c2cc(Cl)ccc2s1 | i | 13µM | i | i | ? | i
COCCNC(=S)N(CCc1c(C)[nH]c2ccc(F)cc12)Cc1cccs1 | ? | 7.94µM | ? | i | ? | i
O=c1c2cccnc2[nH]c(=S)n1CCCN1CCN(c2ccccc2F)CC1 | i | 2.2µM | i | i | i | i
Cc1ccccc1OCC(=O)NC(=S)Nc1ccc2c3c(cccc13)CC2 | i | i | i | i | i | 12.6µM
CCCCc1ccc(NC(=S)NN2CCOCC2)cc1 | ? | i | i | i | i | i
SMILES | TGFb inhibitor | RORg inh | S2 tox | ATXN2 expr inh | VP16 counter | HepG2 tox
S=c1[nH]nc(-c2ccc(Cl)cc2Cl)n1-c1ccc(Cl)cc1 | i | 6.31µM | i | i | ? | i
Cc1cc2cc(CNC(=O)NC3CCCCC3)ccc2[nH]1 | i | ? | i | i | i | i
Cc1oc(=O)oc1CN1CCN(c2cc3c(cc2F)c(=O)c(C(=O)O)c2n3C(C)S2)CC1 (stereo not given) | nt | i[10 µM] | i | i | i | nt
COc1ccc(Nc2ncnc3scc(-c4ccc(OC)cc4)c23)cc1 | ? | i | i | i | i | i
CCOc1ccc(C(=O)N2CCC(c3ccncc3)CC2)cc1 | ? | nt | i | i | nt | i
COc1ccc(N2C3=C(CC4=C2CC(C)(C)CC4=O)C(=O)CC(C)(C)C3)cc1 | ? | i | i | 16µM | i | 16µM
O=C(Nc1nc(-c2ccccc2)cs1)c1ccc(N2CCOCC2)c([N+](=O)[O-])c1 | i | ? | ? | 12.6µM | ? | i
COc1cccc2cc(C(C)N(CCCN3CCOCC3)C(=O)Nc3ccccc3)oc12 (stereo not given) | i | i | i | i | i | i
COCc1cc(Sc2ccc(Cl)cc2)nc(C)n1 | i | i | i | i[11.3 µM] | i[10 µM] | i
Cc1ccccc1OCc1n[nH]c(=S)n1-c1cccc(Cl)c1 | i | 4µM | ? | nt | 4.5µM | i
CN(C)CCN1C(=O)C(=O)/C(=C(/O)c2ccc(S(=O)(=O)N3CCOCC3)cc2)C1c1ccc(F)cc1 (stereo not given) | i | i | i | i | i | 12.6µM
CC(=O)Oc1ccc(/C=N/NC(=S)Nc2ccccc2)cc1 | i | 2µM | i | i | 2.5µM | i
CC(=O)Nc1ccc2c(c1)Cc1ccc(Cl)cc1-2 | i | nt | i | i | nt | i
S=C(NCC1CCCO1)Nc1cccc2ccccc12 (stereo not given) | i | 7.1µM | i | i | ? | i
CCn1c(-c2cccc(OC)c2)nc2cc(NC(C)=O)cc(C(=O)N(C)CC3COCCO3)c21 (stereo not given) | nt | nt | i | nt | nt | nt
O=C(C[n+]1cccc2cccc(O)c21)c1ccc(Cl)cc1 | i | nt | nt | nt | nt | i
CCCOC(=O)c1ccc(NC(=O)Cc2csc(C)n2)cc1 | i | nt | nt | nt | nt | i
COc1ccc(NS(=O)(=O)c2ccc3ccccc3c2)c2ncccc12 | ? | 0.708µM | i | i | 1.12µM | i
CCOC(=O)c1cnc(-n2nc(C)cc2C)nc1N1CCOCC1 | i | i | i | i | 11.2µM | i
CCCNC(=O)N1CCN(S(=O)(=O)c2ccc3c(ccn3C)c2)CC1 | i | nt | i | i | nt | i
CCCCc1ccc(Nc2ncnc3c2cnn3-c2ccc(C)cc2)cc1 | i | nt | i | i | nt | i
Cc1ccc(-c2nnc(Nc3ccc(C(N)=O)cc3)c3ccccc23)cc1S(=O)(=O)N1CCCCC1 | i | nt | i | i | nt | i
COc1cc(CN(C(=O)c2cccc(C)c2)c2ccccn2)cc(OC)c1OC | i | nt | i | i | nt | i
COc1ccc(CN2CCOc3ccc(CN4CCN(CCO)CC4)cc3C2)c2ccccc12 | nt | nt | i | nt | nt | nt
CCOc1ccc(Cc2n[nH]c(=S)n2Cc2ccccc2)cc1 | ? | 4.5µM | i | nt | i | i
Cc1ccc(-n2nc(C(=O)N3CCN(c4cc(Cl)ccc4C)CC3)c(=O)n(C)c2=O)cc1 | i | nt | i | i | nt | i
